# “And” between values parts separate entries of the source, which are not always exact repeats. Equal values may be shown once. The panel holds about 83,000 compounds, 20% with a hit somewhere; the sample as a whole holds those more often.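 Negative percent growth values reflect cell death: -40 means 40% of the cells present at the start died, and -100 means all died.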 The source made the active and inactive calls. The calls were made as follows: active = growth percent below 10; inactive = the rest.
# Tests used:
# Assay in all cases: NCI-60 one-dose screen, 48 h (100 = growth as untreated, 0 = no growth, -100 = all killed)
# Details in all cases: 10 µM unless noted
# NCI-H23 lung = test system: NCI-H23 lung
# NCI-H226 lung = test system: NCI-H226 lung
# NCI-H322M lung = test system: NCI-H322M lung
# HOP-62 NSCLC = test system: HOP-62 NSCLC
# NCI-H460 lung = test system: NCI-H460 lung
# NCI-H522 lung = test system: NCI-H522 lung
# A549/ATCC NSCLC = test system: A549/ATCC NSCLC
# 786-0 renal = test system: 786-0 renal
# COLO 205 colon = test system: COLO 205 colon
# DU-145 prostate = test system: DU-145 prostate
# K-562 leukemia = test system: K-562 leukemia
# MALME-3M melanoma = test system: MALME-3M melanoma
# MDA-MB-231 breast = test system: MDA-MB-231 breast
# RXF 393 renal = test system: RXF 393 renal
# SF-268 CNS = test system: SF-268 CNS
# SF-539 CNS = test system: SF-539 CNS
# UACC-257 melanoma = test system: UACC-257 melanoma
# M14 melanoma = test system: M14 melanoma
# HOP-92 NSCLC = test system: HOP-92 NSCLC
# SF-295 CNS = test system: SF-295 CNS
SMILES,growth (NCI-H23 lung),growth (NCI-H226 lung),growth (NCI-H322M lung),growth (HOP-62 NSCLC),growth (NCI-H460 lung),growth (NCI-H522 lung),growth (A549/ATCC NSCLC),growth (786-0 renal),growth (COLO 205 colon),growth (DU-145 prostate),growth (K-562 leukemia),growth (MALME-3M melanoma),growth (MDA-MB-231 breast),growth (RXF 393 renal),growth (SF-268 CNS),growth (SF-539 CNS),growth (UACC-257 melanoma),growth (M14 melanoma),growth (HOP-92 NSCLC),growth (SF-295 CNS)
CCOC(=O)c1sc(N)nc1-c1ccccc1,101% (inactive),98.7% (inactive),97% (inactive),87.9% (inactive),104% (inactive),95.5% (inactive),101% (inactive),95.1% (inactive),102% (inactive),113% (inactive),96% (inactive),120% (inactive),117% (inactive),102% (inactive),108% (inactive),88.4% (inactive),98.1% (inactive),99.7% (inactive),–,–
Nc1cc2c(cc1N)-c1ccccc1C2,93.1% (inactive) and 88.3% (inactive),84.3% (inactive) and 88.4% (inactive),85.4% (inactive) and 95% (inactive),96.6% (inactive) and 104% (inactive),–,15.9% (inactive) and 52.2% (inactive),90.9% (inactive) and 90.4% (inactive),89.3% (inactive) and 99.6% (inactive),94.8% (inactive) and 93.1% (inactive),104% (inactive) and 106% (inactive),79.4% (inactive) and 87% (inactive),76.5% (inactive) and 103% (inactive),64.7% (inactive) and 97% (inactive),88.2% (inactive) and 96.4% (inactive),86.8% (inactive) and 92.6% (inactive),74.9% (inactive) and 92.5% (inactive),101% (inactive) and 98.1% (inactive),–,84.3% (inactive),156% (inactive) and 98.8% (inactive)
CNc1cc(-c2cccc(OC(F)(F)F)c2)nc2ccc(N3CCCC3)cc12,66.5% (inactive) and 6.85% (active) and 8.59% (active),94.6% (inactive) and 68.5% (inactive) and -35.2% (active),61.8% (inactive) and -4.66% (active) and 76.6% (inactive),74.6% (inactive) and 45.7% (inactive) and 33.4% (inactive),–,32.2% (inactive) and -63.9% (active) and -35.6% (active),-34.3% (active) and 9.17% (active) and 15.2% (inactive),-86% (active) and -95.3% (active) and -67.6% (active),-25.6% (active) and -81.7% (active) and -75.7% (active),-43.5% (active) and 6.55% (active) and 12.9% (inactive),-42.3% (active) and -31.2% (active) and -12.4% (active),-74.2% (active) and -88.1% (active) and -75.4% (active),-47.4% (active) and -63.4% (active) and -2.52% (active),-64.4% (active) and -78.3% (active) and -67.5% (active),78.9% (inactive) and 61.6% (inactive) and 55.9% (inactive),-76.6% (active) and -78.4% (active) and -68.4% (active),82% (inactive) and -59.4% (active) and -57.4% (active),-87% (active) and -86.6% (active) and -76.4% (active),-31.9% (active) and 13% (inactive) and 28.5% (inactive),82.8% (inactive) and -66.4% (active) and -74.5% (active)
CC(C(=O)O)n1cc(C#N)c(=O)[nH]c1=O (stereo unspecified),108% (inactive) and 111% (inactive),93.3% (inactive) and 94.8% (inactive),112% (inactive) and 111% (inactive),92.5% (inactive) and 98.8% (inactive),115% (inactive) and 112% (inactive),98.8% (inactive) and 93.9% (inactive),–,119% (inactive) and 101% (inactive),–,124% (inactive) and 107% (inactive),104% (inactive),102% (inactive) and 116% (inactive),109% (inactive) and 103% (inactive),110% (inactive) and 115% (inactive),96.8% (inactive) and 99.7% (inactive),95.8% (inactive) and 102% (inactive),89% (inactive) and 108% (inactive),120% (inactive) and 107% (inactive),93.2% (inactive) and 98.4% (inactive),93.3% (inactive) and 102% (inactive)
O=C1CCN(Cc2ccccc2)C(=S)N1,117% (inactive) and 100% (inactive),110% (inactive) and 105% (inactive),92.1% (inactive) and 93% (inactive),101% (inactive) and 103% (inactive),113% (inactive) and 105% (inactive),114% (inactive) and 95.1% (inactive),–,108% (inactive) and 109% (inactive),111% (inactive) and 108% (inactive),140% (inactive) and 107% (inactive),87% (inactive),92.6% (inactive) and 101% (inactive),125% (inactive) and 98.1% (inactive),122% (inactive) and 121% (inactive),111% (inactive) and 99.5% (inactive),111% (inactive) and 98.6% (inactive),114% (inactive) and 107% (inactive),–,70.4% (inactive) and 92.4% (inactive),118% (inactive) and 133% (inactive)
O=C(N/N=C/c1ccc2c(c1)OCO2)c1ccncc1,99% (inactive) and 101% (inactive),108% (inactive) and 93.3% (inactive),114% (inactive) and 94.6% (inactive),99.5% (inactive) and 108% (inactive),101% (inactive) and 111% (inactive),77.8% (inactive) and 96.3% (inactive),–,109% (inactive) and 101% (inactive),101% (inactive) and 110% (inactive),114% (inactive) and 113% (inactive),106% (inactive),110% (inactive) and 82.1% (inactive),94.5% (inactive) and 108% (inactive),114% (inactive) and 103% (inactive),109% (inactive) and 102% (inactive),101% (inactive) and 123% (inactive),92.9% (inactive) and 112% (inactive),105% (inactive) and 103% (inactive),106% (inactive) and 70.1% (inactive),113% (inactive) and 107% (inactive)
CCOC(=O)C(CNc1ccccc1)C(=O)OCC,100% (inactive),95.2% (inactive),105% (inactive),90.1% (inactive),103% (inactive),–,–,100% (inactive),–,109% (inactive),100% (inactive),115% (inactive),103% (inactive),98.4% (inactive),100% (inactive),101% (inactive),–,109% (inactive),85.6% (inactive),101% (inactive)
Nc1ccc2[nH]c(-c3ccccc3)cc(=O)c2c1,98.3% (inactive),101% (inactive),97.5% (inactive),96.8% (inactive),97.4% (inactive),71.3% (inactive),102% (inactive),96.6% (inactive),–,101% (inactive),–,80.4% (inactive),100% (inactive),89.9% (inactive),90.7% (inactive),88.5% (inactive),79.8% (inactive),70.6% (inactive),–,93.5% (inactive)
N#C/C(=C/c1c(O)ccc2ccccc12)C(N)=O,87.1% (inactive),89% (inactive),107% (inactive),81.1% (inactive),103% (inactive),76.4% (inactive),–,83.6% (inactive),105% (inactive),104% (inactive),97.4% (inactive),99.4% (inactive),86.4% (inactive),98.3% (inactive),95.4% (inactive),102% (inactive),106% (inactive),94.5% (inactive),–,91.2% (inactive)

# From PubChem BioAssay (NCI)
